Results: PubChem BioAssay (NCI)
The panel holds about 83,000 compounds, 20% with a hit somewhere; the sample as a whole holds those more often.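 48-hour exposure, single concentration, 96-well plates; percent growth endpoint where 0 means no net growth. Active: below 10.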 Unmarked numbers belong to inactive results. Activity calls are given as the source filed them.

Experiments:
Experiment in all cases: NCI-60 one-dose screen, 48 h (100 = growth as untreated, 0 = no growth, -100 = all killed)
Conditions in all cases: 10 µM unless noted
HCT-15 colon = system: HCT-15 colon
HT29 colon = system: HT29 colon
SNB-75 CNS = system: SNB-75 CNS
SNB-19 CNS = system: SNB-19 CNS
U251 CNS = system: U251 CNS
PC-3 prostate = system: PC-3 prostate
SK-MEL-5 melanoma = system: SK-MEL-5 melanoma
UACC-62 melanoma = system: UACC-62 melanoma
LOX IMVI melanoma = system: LOX IMVI melanoma
SK-MEL-28 melanoma = system: SK-MEL-28 melanoma
SK-MEL-2 melanoma = system: SK-MEL-2 melanoma
EKVX NSCLC = system: EKVX NSCLC
SN12C renal = system: SN12C renal
UO-31 renal = system: UO-31 renal
TK-10 renal = system: TK-10 renal
ACHN renal = system: ACHN renal
CAKI-1 renal = system: CAKI-1 renal
CCRF-CEM leukemia = system: CCRF-CEM leukemia
MOLT-4 leukemia = system: MOLT-4 leukemia
A498 renal = system: A498 renal

Structure (SMILES)	growth (HCT-15 colon)	growth (HT29 colon)	growth (SNB-75 CNS)	growth (SNB-19 CNS)	growth (U251 CNS)	growth (PC-3 prostate)	growth (SK-MEL-5 melanoma)	growth (UACC-62 melanoma)	growth (LOX IMVI melanoma)	growth (SK-MEL-28 melanoma)	growth (SK-MEL-2 melanoma)	growth (EKVX NSCLC)	growth (SN12C renal)	growth (UO-31 renal)	growth (TK-10 renal)	growth (ACHN renal)	growth (CAKI-1 renal)	growth (CCRF-CEM leukemia)	growth (MOLT-4 leukemia)	growth (A498 renal)
COc1cc(/C=N/N(C)C)ccc1O	105%	93.8%	103%	99%	81.8%	90%	99.5%	90.1%	108%	114%	101%	105%	94.9%	89.1%	94.5%	100%	102%	94.5%	89.7%	–
O=C(NCc1cccc(C(F)(F)F)c1)[C@H](CCC(=O)N1CCN(C2CCCCC2)CC1)N1C(=O)[C@@H](N2C(=O)OC[C@@H]2c2ccccc2)[C@H]1/C(Cl)=C/c1ccccc1	31.8%	2.23% (active)	58.5%	39.4%	28.1%	21.7%	-59.5% (active)	60.3%	19.9%	18.6%	34.8%	53.8%	–	27.5%	40.8%	58.4%	62.4%	33.9%	21.4%	46.9%
O=C1CC(c2nc3ccccc3s2)CN1C1CCCCC1 (stereo unspecified)	99.7%	95.4%	83.7%	105%	94.5%	90.1%	96.3%	93.9%	93%	101%	–	–	93.5%	70.5%	121%	98.5%	89.1%	100%	90.9%	73.2%
CCOC(=O)/C=C/c1ccc(C(=O)OCC)[nH]1	24.3%	15%	70.1%	87.7%	39.9%	83.5%	8.89% (active)	51%	52.7%	83.8%	47%	–	80.7%	72.1%	62.6%	64.9%	35.5%	82.8%	75.8%	49.8%
COc1ccc(CN2C(=O)/C(=C\c3cc(OC)c(OC)c(OC)c3)c3cc(OC)ccc32)cc1	-36.6% (active)	-25.3% (active)	28.3%	59.8%	-48% (active)	28.9%	1.57% (active)	-10.4% (active)	-71.8% (active)	-31.8% (active)	-13.4% (active)	13.5%	–	6.01% (active)	11.2%	-60.5% (active)	-2.31% (active)	–	-24.7% (active)	–
CC/C=C\C[C@H](O)C/C=C1/C(=O)C=C[C@@H]1C/C=C\CCCC(=O)OC(C)C	-33.5% (active)	-49.7% (active)	46%	9.75% (active)	-89.8% (active)	-0.368% (active)	-94.7% (active)	-41.7% (active)	-82.3% (active)	-41.3% (active)	-21.3% (active)	15.9%	-16.3% (active)	-72.6% (active)	-3.87% (active)	-79.1% (active)	9.27% (active)	-28.8% (active)	-24.5% (active)	–
COc1ccc(CN(c2ccc(C)cc2)C2OC(=O)c3ccccc32)cc1OC (stereo unspecified)	96.3%	97.9%	90.3%	96.5%	86.3%	90.6%	94.7%	94.9%	93.2%	108%	95.3%	–	99.1%	94.3%	107%	95%	99.1%	91.3%	98.6%	–
O=C(CCN1CCOCC1)Nc1ccc(Cn2nnc3c2C(=O)c2nnn(Cc4ccc(NC(=O)CCN5CCOCC5)cc4)c2C3=O)cc1	93.6%	1.57% (active)	-86.7% (active)	27.1%	-58.7% (active)	17.7%	-72.9% (active)	-17.3% (active)	-21.9% (active)	31.7%	–	–	-40.7% (active)	108%	123%	96.6%	90.6%	-15.4% (active)	–	71.8%
NC(=S)N/N=C/c1ccc(OCc2ccccc2)cc1	47.8%	47.7%	67.8%	73.1%	71.8%	64.2%	86.4%	61.8%	82.1%	80%	54.2%	74.8%	70.6%	22.8%	60.2%	67%	68.2%	39.1%	32.1%	–
COc1ccc(/C=C/C(=O)c2c(O)c(C)c(O)c3c2OC2=CC(O)=C(C(C)=O)C(=O)[C@]23C)cc1	-21.3% (active)	-27.2% (active)	-33% (active)	-14.9% (active)	-27.9% (active)	-2.15% (active)	-85.5% (active)	-59.9% (active)	-43.4% (active)	-50.7% (active)	-54.6% (active)	-2.89% (active)	-31.3% (active)	-22.5% (active)	-9.84% (active)	0.0747% (active)	6.28% (active)	-29.9% (active)	-27.9% (active)	–
Oc1cc(O)c2c(=S)cc(-c3ccc(Cl)cc3)oc2c1	25.4%	92.8%	48.3%	17.5%	19.6%	28.4%	3.09% (active)	22.6%	38.6%	40.5%	4.4% (active)	70.2%	–	18%	58.9%	23.6%	76.5%	15.8%	24.1%	59.1%
CCN(C(=O)CN1CCN(c2cc3c(cc2F)c(=O)c(C(=O)O)cn3C2CC2)CC1)c1nc(-c2ccc(OC)cc2)cs1	51.5%	7.28% (active)	81.8%	78.2%	14.1%	20.9%	28.9%	17.1%	-57.9% (active)	45.1%	79.2%	58.9%	–	33%	77.2%	78%	–	61.2%	70.6%	66.6%
COc1ccc(CNc2nccnn2)cc1	111%	97.8%	85.6%	102%	94.9%	101%	101%	93.4%	105%	97.7%	108%	99.1%	108%	100%	93.4%	98%	–	114%	47.7%	90.2%
CC/C(=C(\c1ccc(O)cc1)c1ccc(OCCN(C)CCN(C)C(=O)CCCCC(=O)c2c(C)[nH]c(/C=C3\N=C(c4ccc[nH]4)C=C3OC)c2C)cc1)c1ccccc1	60%	29.3%	105%	114%	72%	61.2%	77.8%	95.4%	44.9%	89.7%	–	–	82.9%	55.8%	119%	92.5%	78.5%	45.6%	56%	66.5%
O=C(CN1CCN(c2cc3c(cc2F)c(=O)c(C(=O)O)cn3C2CC2)CC1)Nc1nc(-c2ccccc2)cs1	82.4%	72.7%	69.6%	86.8%	43.8%	64.7%	78.9%	78.8%	36.5%	87.5%	94.6%	91.4%	71.2%	81.7%	82.9%	89.5%	93.8%	79.1%	89%	–
CC(C)(C)c1nn(-c2ccccc2)c2c1CC1(CN2Cc2ccc3c(c2)OCO3)C(=O)c2ccccc2C1=O	105%	103%	120%	111%	105%	91.8%	99.2%	92.3%	103%	116%	115%	119%	96.5%	104%	–	89.9%	98.9%	85.2%	80.3%	106%
